Assay results: PubChem BioAssay AID493169 (National Center for Advancing Translational Sciences (NCATS), 2011)
Records with an inconclusive call do not appear. Values without a mark were called inactive. Activity calls are given as the source filed them. Calls follow the shape of the dose curve; as a rule, active = well fitted inhibition curve with a large enough effect; inconclusive = small, poorly fitted or top-dose-only effect; inactive = flat fitted curve, though single readings scatter.

Assay: CHOP2 Reporter Counterscreen Assay for Inhibitors of Ubiquitin-specific Protease USP2a;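 also: activated enterokinase alone at 50 pM in a cell-free format rather than USP2a or CHOP2; nearly all actives have a fitted effect of over 55% in size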
Conditions: purified enterokinase, fluorogenic substrate, 485/531 nm; series mostly up to 38.3 µM; activity change, negative = inhibition: at the top concentration
Outline: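 Cell-free counterscreen with pre-activated enterokinase alone (50 pM final) in 20mM Tris-HCl pH 8.0, 2mM CaCl2, 2mM beta-mercaptoethanol, 0.05% CHAPS; compound preincubation 30 min RT, reporter substrate 25nM final, fluorescence read after 10 min (Ex 485/Em 531).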
% is scaled to controls: 0 for no effect and ±100 for the full control effect; potency is read from the fitted curve at half-maximal effect.

In order of rising “activity change, negative = inhibition” value:
1. Clc1ccccc1-c1nnc2sc(-c3cccs3)nn12  -19.6%
2. COc1cc(C(c2c(C)[nH][nH]c2=O)c2c(C)[nH][nH]c2=O)ccc1OCc1ccc([N+](=O)[O-])cc1  -5.71%
3. O=C(CSCCO)Nc1cccc2ccccc12  -4.29%
4. Cc1ccccc1OCCn1nc(C(=O)O)c2ccccc2c1=O  -4.22%
5. COc1cccc(NC(=O)c2ccccc2-c2nc(-c3cccc(C)c3)no2)c1  -4.15%
6. COCc1c(C(=O)OCC(=O)c2c(N)n(CC(C)C)c(=O)n(C)c2=O)oc2ccccc12  -2.9%
7. O=C(c1ccc(CS(=O)(=O)c2ccc(Br)cc2)o1)N1CCCC1  -2.08%
8. CC(C)C(=O)N=c1sc2cc(F)cc(F)c2n1C  -2%
9. CC(C)(C)C(=O)Nc1c2c(nc3c1CCC3)CCCC2  -1.85%
10. C(=N\N(c1ccccc1)c1ccccc1)/c1ccccn1  -1.74%
11. CCOc1ccc2[nH]c(=O)c(CN(Cc3cccs3)Cc3nnnn3C(C)(C)CC)cc2c1  -1.12%
12. Cc1nc(NC(C)C)c2cnn(CCc3ccccc3)c2n1  -1.05%
13. CN(c1cccc(NC(=O)Nc2cccc(Cl)c2)c1)S(C)(=O)=O  -0.746%
14. Fc1ccc(-c2nnn(Cc3nc4ccccc4s3)n2)cc1  -0.729%
15. O=C(c1ccccc1N(Cc1ccccc1)S(=O)(=O)c1ccccc1)N1CCOCC1  -0.49%
16. CC(=O)C1=C(O)C(=O)N(c2nnn(C)n2)C1c1cccs1 (stereo not given)  -0.348%
17. CC(=O)COc1ccc2c(-c3ccccc3)cc(=O)oc2c1  -0.186%
18. CN1CCN(CCCCOc2ccc(F)cc2)CC1  0.243%
19. CN(C)CCCN1C(=O)C(=O)/C(=C(/O)c2ccncc2)C1c1cccnc1 (stereo not given)  0.275%
20. CCC(C)(C)n1nnnc1C(c1ccc(C)cc1)N1CCCC1 (stereo not given)  0.491%
21. CC(C)Cn1c(SCC(N)=O)nnc1-c1cccc(S(=O)(=O)N2CCOCC2)c1  1.51%
22. COc1ccc(CCN2CC(C#N)=C3c4cc(OC)c(OC)cc4CCN3C2)cc1OC  1.78%
23. Cn1c(C(=O)N2CCN(Cc3ccc4c(c3)OCO4)CC2)cc2sccc21  2.17%
24. CCN1C(=O)CSc2ccc(C(=O)NC3CCCCC3)cc21  2.46%
25. CN(C)c1ccc(-c2ccccc2)nn1  2.68%
26. O=C(CNC(=O)c1ccco1)Nc1ccc(S(=O)(=O)N2CCCC2)cc1  3.16%
27. Nc1ccccc1S(=O)(=O)NC1=NCCCCC1  3.72%
28. O=C(CN1CCC(O)CC1)N1c2ccccc2C=Cc2ccccc21  4.57%
29. Cc1ccc(C)n1-c1cc(S(=O)(=O)N2CCOCC2)ccc1N1CCCC1  5.06%
30. CCOC(=O)CCCNC(=O)COC(=O)c1cccc(C)c1O  5.39%
31. CCOc1cc(N2CCOCC2)c(OCC)cc1NC(=O)Cc1cn2ccsc2n1  5.43%
32. COc1ccc(C(=O)C[N+]2(C)CCOCC2)cc1  6.58%

For `O=C(Nc1ccncc1)c1ccc(S(=O)(=O)Nc2ccccc2)cc1`, the Potency was 3.55 µM (active).
In the case of `O=C(/C=C1\NC2(CCCC2)Cc2ccccc21)C(=O)N/N=C/c1ccc(O)c(O)c1`, the Potency is reported as 4.47 µM (active).
For `CCCCCCCCCCOC(=O)Cn1c(COc2ccccc2C)[n+](C)c2ccccc21`, the Potency was 5.62 µM (active).
With `COc1ccc(/C=C2/SC(=S)N(c3ccc(S(=O)(=O)Nc4nccs4)cc3)C2=O)cc1` the Potency was 11.2 µM (active).
In the case of `CCCCCCCCCCOC(=O)Cn1c(COc2cccc(C)c2)[n+](C)c2ccccc21`, the Potency is reported as 10 µM (active).
For `CC(C)C(C(=O)O)N1C(=O)/C(=C/C=C/c2ccco2)SC1=S` (stereo not given), the Potency was 2 µM (active).
In the case of `O=C(Cc1ccc(S(=O)(=O)N2CCOCC2)s1)Nc1nc2c(s1)CCCC2`, the Potency is reported as 10 µM (active).
With `COc1cc2c(ccc3cc(OC)c(OC)c(O)c32)cc1O` the Potency was 5.62 µM (active).
